Only some compounds are listed: those with a hit (about 3.7% of all), similar ones and a draw of the others.
A549 tox: Nrf2 qHTS screen for inhibitors: counterscreen for cytotoxicity. A549 ARE-Fluc cells, CellTiter-Fluor viability, 18-24 h. 390,000 tested, 0.16% active. Potency, µM (series often up to 46 µM), for inactives: top-dose activity change, negative = cytotoxicity, actives largely listed as inhibitors; also: potency is read from the fitted curve at half-maximal effect; % is scaled to controls: 0 for no effect and ±100 for the full control effect
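Cytotoxicity counterscreen: CellTiter-Fluor fluorescence was measured in A549 ARE_Fluc cells after 18-24 h of compound exposure in a concentration series. The subsequent BugLite luminescent read reports ARE-luciferase activity.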
Nrf2 inh: Nrf2 qHTS screen for inhibitors; A549 ARE-Fluc reporter, luciferase luminescence, 18-24 h; AID 504444, 2011; 360,000 tested, 2.1% active; Potency, µM (doses to about 46 µM), without a hit: top-dose activity change, negative = inhibition, hits mostly inhibitors; also: potency is read from the fitted curve at half-maximal effect; % is scaled to controls: 0 for no effect and ±100 for the full control effect; nearly all actives have a fitted effect of over 60% in size
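Two sequential reads on A549 ARE_Fluc cells exposed to compound for 18-24 h: a CellTiter-Fluor fluorescence read for viability, then a luciferase luminescence read for Nrf2/ARE activity.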
miR-21 act: qHTS Assay for Modulators of miRNAs and/orActivators of miR-21; HeLa miR-21 FLuc reporter, luciferase, 48 h; Potency, µM (series often up to 38.3 µM), for the others: top-dose activity change, positive = activation, hits mostly activators; 340,000 tested, under 10 active; AID 2288, 2010;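 also: % of control where 0% means no effect; miR-21 action dims this reporter so a rising signal means less miR-21 action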
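HeLa miR-21-FLuc reporter line, endogenous miR-21; 2000 cells/well in DMEM/10% FBS; compound titration up to ~40uM final, 48 h, 37 degree Celsius; luciferase detection reagent, 15 min lysis, CCD luminescence.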
ClpP mod: qHTS Assay for Activators of ClpP; ATP-dependent Clp protease proteolytic subunit (Bacillus subtilis (strain 168)), P80244; purified B. subtilis ClpP, FRET peptide cleavage, 20 min; Potency, µM (series often up to 57.5 µM), inactives show top-dose activity change, negative = active; 340,000 tested, 1.9% active; AID 651965, 2013; active = well fitted falling curve with a large enough effect; inconclusive = small, poorly fitted or top-dose-only effect; inactive = no such curve, though single readings can be large or run the other way; also: potency is read from the fitted curve at half-maximal effect; the source files actives as falling curves though it sought activators and does not explain the sign; nearly all actives have a fitted effect of over 65% in size
Target sequence (P80244 whole entry, looked up): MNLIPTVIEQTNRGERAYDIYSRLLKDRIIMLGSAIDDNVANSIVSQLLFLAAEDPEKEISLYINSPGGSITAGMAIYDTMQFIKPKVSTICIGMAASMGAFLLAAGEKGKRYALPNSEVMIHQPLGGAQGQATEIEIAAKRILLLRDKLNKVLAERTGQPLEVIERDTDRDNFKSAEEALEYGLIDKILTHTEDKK
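Buffer: 100 mM Tris/HCl pH8, 100 mM KCl, 0.05% low protease BSA, 2.5% glycerol, 0.01% Tween-20. ClpP 10 microg/mL final; 20 min RT; delta FRET normalized to ADEP and DMSO controls.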
p53 reactivation: qHTS assay for re-activators of p53 using a Luc reporter; H1299 p53-A138V BP100-luciferase reporter, luminescence, 24 h; Potency, µM (highest dose often 92.2 µM), without a hit: top-dose activity change, positive = activation, hits mostly activators; 320,000 tested, 0.063% active; also: potency is read from the fitted curve at half-maximal effect; % of control where 0% means no effect; nearly all actives have a fitted effect of over 45% in size
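p53-null H1299 cells stably carrying temperature-sensitive p53-A138V and a BP100-luciferase reporter were pinned with compounds (4-point, 1:5 series) and held 24 hrs at 37 deg C. Luminescence was read 10 min after detection reagent.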
Nrf2 activator: qHTS of Nrf2 Activators | AREc32 ARE-luciferase reporter (MCF7-derived line), luminescence, 24 h | 410,000 tested, 0.31% active | Potency, µM (series often up to 46.1 µM), for inactives: at the top dose activation, most hits filed as activators; also: potency is read from the fitted curve at half-maximal effect; % of control where 0% means no effect; nearly all actives have a fitted effect of over 65% in size
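Luminescent ARE reporter assay in AREc32_Fluc cells: overnight plating at 37 deg C, 24 hr compound incubation, Steady-Glo added, 30 min RT before reading.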
The depositor's hits bear a star; ? = inconclusive; . = no result shown. Unless noted, calls follow the shape of the dose curve; as a rule, active = well fitted curve in the direction sought with a large enough effect; inconclusive = small, poorly fitted or top-dose-only effect, or another doubt; inactive = no such curve, though single readings can be large; an effect the other way counts as inactive or inconclusive.

SMILES | A549 tox | Nrf2 inh | miR-21 act | ClpP mod | p53 reactivation | Nrf2 activator
COCCNC(=O)CC(NS(=O)(=O)c1ccc(NC(C)=O)cc1)C(C)C (stereo not given) | 0% | . | -8% | 32µM* | 4% | 0%
CC(=O)N1CCC2(CC1)OC(=O)C(C)=C2C(=O)Nc1ccccc1C(F)(F)F | 15% | 36% | -1% | 0% | . | 0%
Cc1nc2ccc(NS(=O)(=O)c3ccc(C)c(C)c3)cc2s1 | -17% | ? | 11% | 1% | 0% | 0%
Cc1nc2nc(NC(=O)c3cccc(Cl)c3)[nH]n2c(=O)c1Cc1ccccc1 | 1% | 6% | -1% | -4% | . | 22%
Cc1cc(Nc2cccc([N+](=O)[O-])c2)n2c(nc3ccccc32)c1C#N | ? | 10µM* | 17% | -8% | -12% | 4%
Cc1ccc(-n2c3c(cc(-c4nc(-c5ccc(Cl)cc5)cs4)c2=O)C(=O)CC(C)(C)C3)cc1C | 1% | 4% | -3% | -12% | . | -1%
O=C(Nc1cccc(-c2cc3ccccc3oc2=O)c1)c1ccc(Br)o1 | -9% | ? | 0% | 35µM* | -4% | 0%
CCCCn1c(NC(=O)CC)c(C#N)c2nc3ccccc3nc21 | 0% | -7% | -7% | 16µM* | 2% | -1%
CCCCCCCCCC[n+]1ccc(/C=C/c2c(C)[nH]c3ccccc23)cc1 | . | . | . | 0% | . | .
C/C(=N\NC(=O)c1c(Cl)c(C)nn1C)c1ccc(NC(=O)COc2ccc(Cl)cc2C)cc1 | -13% | ? | -2% | 25µM* | 5% | -1%
COc1ccc2[nH]c(=O)c(C(c3nnnn3CC3CCCO3)N3CCCCC3)cc2c1 (stereo not given) | -2% | 9% | 0% | . | 4% | 0%
CCn1nnc(NC(=O)c2cccc(-c3cc4ccccc4oc3=O)c2)n1 | -23% | ? | -26% | 14µM* | ? | 4%
COc1cc(OC)cc(-c2c(-c3cccs3)c3cc(-c4cnc(N)nc4)ccc3n2C)c1 | -7% | 21µM* | . | 12% | -12% | -1%
COc1ccc(S(=O)(=O)N2CCN(Cc3ccccc3OC)CC2)cc1 | . | . | . | 1% | . | -1%
Cc1c(Cl)cccc1NC(=O)Cn1cc2c(n1)CCCC2 | -1% | -16% | -8% | -4% | . | 0%
COc1ccccc1Nc1nc2ccc(C)cc2cc1C#N | 19% | ? | -1% | 25µM* | 1% | 1%
CCOC(=O)c1ccc(NC(=O)c2ccc3c(c2)c(C)c(C)n3Cc2ccc(F)cc2)cc1 | -6% | ? | -3% | 18µM* | . | 0%
Cc1ccc(NC(=O)Cn2c(=O)n(Cc3ccco3)c(=O)c3sc4ccccc4c32)cc1C | 5% | 26% | -9% | -8% | . | 3%
CC1C(=O)N2CCCc3cc(S(=O)(=O)NCCc4ccccc4)cc1c32 (stereo not given) | -2% | 16µM* | 2% | 0% | -3% | 0%
O=C(Nc1cccnc1)c1cccc(-c2cc3ccccc3oc2=O)c1 | 0% | 100% | -13% | . | 3% | 23%
CN(CC(=O)Nc1ccccc1C(F)(F)F)C(=O)c1ccc(-c2ccc(Cl)cc2)o1 | -6% | -25% | . | -2% | -4% | 0%
